# Experimental data published in PMC8384837, “Expanding the binding specificity for RNA recognition by a PUF domain”.
# Tests used:
# Experiment in all cases: yeast three-hybrid, YBZ-1, SC-Leu-His + 0.5 mM 3-AT, 4 days
# Conditions in all cases: tags: N-Gal4 AD-HA kept; label: inside an RPR1-promoter hybrid RNA with tandem MS2 sites; ssRNA
# PUM1 PUF domain R3-GHG = PUM1 PUF domain R3-GHG (Homo sapiens, UniProt Q14671 828-1176, C935G;R936H;Q939G)
# How it was run: (§1)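 A centromeric plasmid in strain YBZ-1 co-expressed Pumilio-1 PUF domain libraries, randomized at the three base-contacting residues of each repeat, with matching RNA elements; the strain carries a LexA–MS2 coat fusion and a HIS3 reporter. After four days on SC-Leu (input) or SC-Leu-His + 0.5 mM 3-AT (selection), the repeat regions were PCR-amplified and Illumina-sequenced. The interaction score is the log change in variant frequency from input to selection, using log2 and a pseudocount of 1 where absent.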
# PUM1 PUF domain R3-PRE = PUM1 PUF domain R3-PRE (Homo sapiens, UniProt Q14671 828-1176, C935P;Q939E)
# How it was run: as §1
# PUM1 PUF domain R2-VYP = PUM1 PUF domain R2-VYP (Homo sapiens, UniProt Q14671 828-1176, N899V;Q903P)
# How it was run: as §1
# PUM1 PUF domain R7-CWP = PUM1 PUF domain R7-CWP (Homo sapiens, UniProt Q14671 828-1176, S1079C;N1080W;E1083P)
# How it was run: as §1
# PUM1 PUF domain R7-RMR = PUM1 PUF domain R7-RMR (Homo sapiens, UniProt Q14671 828-1176, S1079R;N1080M;E1083R)
# How it was run: as §1
# PUM1 PUF domain R7-RTC = PUM1 PUF domain R7-RTC (Homo sapiens, UniProt Q14671 828-1176, S1079R;N1080T;E1083C)
# How it was run: as §1
# PUM1 PUF domain R4-FNL = PUM1 PUF domain R4-FNL (Homo sapiens, UniProt Q14671 828-1176, N971F;H972N;Q975L)
# How it was run: as §1
# PUM1 PUF domain R4-AWP = PUM1 PUF domain R4-AWP (Homo sapiens, UniProt Q14671 828-1176, N971A;H972W;Q975P)
# How it was run: as §1
# PUM1 PUF domain R5-SEQ = PUM1 PUF domain R5-SEQ (Homo sapiens, UniProt Q14671 828-1176, C1007S;R1008E)
# How it was run: as §1
# PUM1 PUF domain R5-RFS = PUM1 PUF domain R5-RFS (Homo sapiens, UniProt Q14671 828-1176, C1007R;R1008F;Q1011S)
# How it was run: as §1
# PUM1 PUF domain R8-LHK = PUM1 PUF domain R8-LHK (Homo sapiens, UniProt Q14671 828-1176, N1122L;Y1123H;Q1126K)
# How it was run: as §1
# PUM1 PUF domain R5-KAL = PUM1 PUF domain R5-KAL (Homo sapiens, UniProt Q14671 828-1176, C1007K;R1008A;Q1011L)
# How it was run: as §1
# PUM1 PUF domain R5-NIA = PUM1 PUF domain R5-NIA (Homo sapiens, UniProt Q14671 828-1176, C1007N;R1008I;Q1011A)
# How it was run: as §1
# PUM1 PUF domain R5-FHG = PUM1 PUF domain R5-FHG (Homo sapiens, UniProt Q14671 828-1176, C1007F;R1008H;Q1011G)
# How it was run: as §1
sequence,measurement,setting,value
GGCUAGAACUAGUGGAUCCCCCGGCGCCCGGCGGCUCGAGCCCGGGUAAGUGUAAUUAGUCUGCAUGCCGCCGGGCGCCAUGCCUGCAGGUCGACUCUAGAAAACAUG,binding signal,PUM1 PUF domain R3-GHG,1.43 log2 enrichment (interaction score)
GGCUAGAACUAGUGGAUCCCCCGGCGCCCGGCGGCUCGAGCCCGGGUAAGUGUAAGUAGUCUGCAUGCCGCCGGGCGCCAUGCCUGCAGGUCGACUCUAGAAAACAUG,binding signal,PUM1 PUF domain R3-PRE,4.92 log2 enrichment (interaction score)
same,binding signal,PUM1 PUF domain R3-GHG,1.95 log2 enrichment (interaction score)
GGCUAGAACUAGUGGAUCCCCCGGCGCCCGGCGGCUCGAGCCCGGGUAAGUGUAAAAAGUCUGCAUGCCGCCGGGCGCCAUGCCUGCAGGUCGACUCUAGAAAACAUG,binding signal,PUM1 PUF domain R2-VYP,3.97 log2 enrichment (interaction score)
GGCUAGAACUAGUGGAUCCCCCGGCGCCCGGCGGCUCGAGCCCGGGUAAGUUUAAAUAGUCUGCAUGCCGCCGGGCGCCAUGCCUGCAGGUCGACUCUAGAAAACAUG,binding signal,PUM1 PUF domain R7-CWP,4.38 log2 enrichment (interaction score)
same,binding signal,PUM1 PUF domain R7-RMR,4.78 log2 enrichment (interaction score)
same,binding signal,PUM1 PUF domain R7-RTC,3.51 log2 enrichment (interaction score)
GGCUAGAACUAGUGGAUCCCCCGGCGCCCGGCGGCUCGAGCCCGGGUAAGUGUACAUAGUCUGCAUGCCGCCGGGCGCCAUGCCUGCAGGUCGACUCUAGAAAACAUG,binding signal,PUM1 PUF domain R4-FNL,1.89 log2 enrichment (interaction score)
same,binding signal,PUM1 PUF domain R4-AWP,5.02 log2 enrichment (interaction score)
GGCUAGAACUAGUGGAUCCCCCGGCGCCCGGCGGCUCGAGCCCGGGUAAGUGUGAAUAGUCUGCAUGCCGCCGGGCGCCAUGCCUGCAGGUCGACUCUAGAAAACAUG,binding signal,PUM1 PUF domain R5-SEQ,3.78 log2 enrichment (interaction score)
same,binding signal,PUM1 PUF domain R5-RFS,1.78 log2 enrichment (interaction score)
GGCUAGAACUAGUGGAUCCCCCGGCGCCCGGCGGCUCGAGCCCGGGUAAGCGUAAAUAGUCUGCAUGCCGCCGGGCGCCAUGCCUGCAGGUCGACUCUAGAAAACAUG,binding signal,PUM1 PUF domain R8-LHK,3.29 log2 enrichment (interaction score)
GGCUAGAACUAGUGGAUCCCCCGGCGCCCGGCGGCUCGAGCCCGGGUAAGUGUUAAUAGUCUGCAUGCCGCCGGGCGCCAUGCCUGCAGGUCGACUCUAGAAAACAUG,binding signal,PUM1 PUF domain R5-KAL,3.43 log2 enrichment (interaction score)
same,binding signal,PUM1 PUF domain R5-NIA,4.96 log2 enrichment (interaction score)
same,binding signal,PUM1 PUF domain R5-RFS,5.12 log2 enrichment (interaction score)
same,binding signal,PUM1 PUF domain R5-FHG,3.39 log2 enrichment (interaction score)
